According to the supplement of paper PMC6522484:
± gives the standard deviation of the averaged measurements.

Tested on: SW480
Test: TCF/Wnt firefly luciferase reporter signal relative to plate median (fraction of plate median); higher = higher Wnt reporter signal
Conditions: 5 µM; treatment time 24 h; reporter: 7TFP
Procedure, shortened: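 On parallel plates, a Tecan F500 reader recorded either firefly luciferase or CellTiterGlo luminescence. The plates held colorectal cancer cells stably transduced with lentiviral TCF/Wnt firefly luciferase reporters (7TFP or TCF4/Wnt), seeded in 384-well format and treated 24 h later with library compounds at a final 5 µM for 24 h. Per-well signals were normalised to the plate median (webcellHTS2, additive, no log transformation), and two independent replicates were averaged.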

SMILES | TCF/Wnt firefly luciferase reporter signal
Cc1cc(O)c2c(c1)C(=O)c1cccc(O)c1C2=O | 0.934 ± 0.042
COC(=O)C[C@H]1C(C)(C)C(=O)[C@@H]2CC3=C4CC(=O)O[C@@H](c5ccoc5)[C@]4(C)CC[C@@H]3[C@@]1(C)C2=O | 1.03 ± 0.035
CC[C@@]1(O)C(=O)OCc2c1cc1n(c2=O)Cc2cc3cc(O)ccc3nc2-1 | 0.805 ± 0.041
C#C[C@]1(OC(C)=O)CC[C@H]2[C@@H]3CCC4=CC(=O)CC[C@@H]4[C@H]3CC[C@@]21C | 0.768 ± 0.023
CCN(CC)CCOCCOC(=O)C1(c2ccccc2)CCCC1 | 1.04 ± 0.028
C=C1C(=O)C[C@@H]2[C@@H]3CC[C@@H](C(=O)O)[C@@]12CC3(C)C [Terrecyclic Acid A] | 0.961 ± 0.044
C=CCCCCCCCCC(=O)O | 1 ± 0.037
CC1CCc2cc(F)cc3c(=O)c(C(=O)O)cn1c23 (stereo not given) | 1.07 ± 0.014
Cc1cc(=O)oc2c(O)c(O)ccc12 | 0.944 ± 0.0071
CNCC[C@H](Oc1cccc2ccccc12)c1cccs1 | 0.97 ± 0.021
COc1ccc(C2CC(=O)c3ccc(OC)cc3O2)cc1 (stereo not given) | 0.901 ± 0.021
Cc1cc(C)cc(OCC2CNC(=O)O2)c1 (stereo not given) | 0.957 ± 0.039
FC(F)(F)C(Cl)Br (stereo not given) | 1.1 ± 0.092
CC[C@H]1OC(=O)[C@H](C)[C@@H](O[C@H]2C[C@@](C)(OC)[C@@H](O)[C@H](C)O2)[C@H](C)[C@@H](O[C@@H]2O[C@H](C)C[C@H](N(C)C)[C@H]2O)[C@](C)(O)C[C@@H](C)CN(C)[C@H](C)[C@@H](O)[C@]1(C)O | 1.04 ± 0.12
O=C(O)C1=C(CSc2nnnn2CS(=O)(=O)O)CS[C@@H]2[C@H](NC(=O)[C@H](O)c3ccccc3)C(=O)N12 | 0.968 ± 0.04
